Laboratory results: PubChem BioAssay
Values joined by “and” are separate entries in the source; they are usually repeats but may differ in a detail not shown here. Equal entries are not always repeated. Where a SMILES comes first, the peptide text is derived from it. [ ]: non-standard residue; d: D form. ξ: configuration not given here. ξV = CC(C)C(N)C(=O)O

Legend:
[1] = tested on: Botulinum neurotoxin type F light chain protease (Clostridium botulinum); experiment: Botulinum neurotoxin type F light chain protease inhibition, multiplex microsphere flow cytometry, validation set (AID 588459); conditions: multiplex microsphere protease substrate cleavage assay, at 10 µM, hits give high values
[2] = molecular target: Botulinum neurotoxin type A (Clostridium botulinum) (UniProt P0DPI0); experiment: BoNT/A light chain protease inhibitors, biochemical, multiplex microsphere flow cytometry, validation set (AID 588460); conditions: at 10 µM, hits give high values
[3] = molecular target: Lethal factor (Bacillus anthracis) (UniProt P15917); experiment: Lethal factor protease inhibitors, Bacillus anthracis, multiplex microsphere cleavage assay, validation set (AID 588461); conditions: flow cytometry, at 10 µM, hits give high values

Measured: inhibition

O=C(NC(=S)Nc1ccc2c(c1)OCCO2)c1ccccc1F
inactive: [1] 2.3% | [2] 0.4% | [3] -3%

CC(C)(C)OC(=O)NCCC(=O)Oc1ccc2ccc(=O)oc2c1
inactive: [1] -1.5% | [2] -0.8% | [3] 0.5%

Cc1ccc2c(c1)c1c3n2CCCN(Cc2ccccc2)C3CCC1 (centres undefined)
inactive: [1] -0.2% | [2] -0.1% | [3] -3%

CSc1ccc2c(c1)N(CCC1CCCCN1C)c1ccccc1S2 (centres undefined)
inactive: [1] -0.1% | [2] -0.8% | [3] -7%

O=C(N1CCCC1)C12CC3CC(C1)CC(C(=O)N1CCCC1)(C3)C2
inactive: [1] -1.6% | [2] -2.5% | [3] -8%

CC1(C)S[C@@H]2[C@H](NC(=O)Cc3ccccc3)C(=O)N2[C@H]1C(=O)O
inactive: [1] 4.2% | [2] 1.7% | [3] -0.8%

COc1ccc(OC)c(S(=O)(=O)N2CCCc3ccccc32)c1
inactive: [1] -4.6% | [2] -0.4% | [3] -0.9%

CC(=O)c1c(C)[nH]c(C(=O)OCc2ccccc2)c1C
inactive: [1] 2.9% | [2] 0.8% | [3] -6.6%

O=C(O)CP(=O)(O)O
inactive: [1] 1.3% | [2] 0.3% | [3] -2.7%

CC(=O)NC(C(=O)NCC(N)=O)C(C)C (centres undefined) (Ac-[ξV]-Gly-NH2)
inactive: [1] -3% | [2] 0.1% | [3] 0.5%

N=C(N)c1ccc(OCCCCCOc2ccc(C(=N)N)cc2)cc1
inactive: [1] 0.7% | [2] -1.6% | [3] -2.7%

COc1ccc(CN2CCCCC2C(=O)Nc2ccc(OC)c(OCC(C)C)c2)cc1OC (centres undefined)
inactive: [1] 0.9% | [2] 0.2% | [3] -1.3%

CSc1ccc(CN2CCN(CCC(C)C)C(CCO)C2)cc1 (centres undefined)
inactive: [1] 2.2% | [2] 0.1% | [3] -3.3%

COc1ccc(N2C(=O)[C@@H]3[C@H](C2=O)[C@H]2c4ccccc4C=CN2[C@@H]3C(C)=O)cc1
inactive: [1] -2.1% | [2] -0.4% | [3] -16.8%

COc1ccc(C=NCC2COc3ccccc3O2)cc1OC (centres undefined)
inactive: [1] -0.8% | [2] -3.3% | [3] -3.2%

CC(=O)Nc1ccc(CN2CCN(C3CCCCC3)C(CCO)C2)cc1 (centres undefined)
inactive: [1] -0.2% | [2] -1.1% | [3] -3.7%

Cc1ccc2c(c1)c(C)cc(=O)n2CCC(=O)O
inactive: [1] 0.8% | [2] -0.2% | [3] 1.1%

O=c1c2ccccc2nc2n1-c1ccccc1CCC2
inactive: [1] 3.5% | [2] 0.6% | [3] 12.2%

Cc1ccc2c(c1)C1CN(C)CCC1N2S(=O)(=O)c1ccc(Oc2ccc([N+](=O)[O-])cc2)cc1 (centres undefined)
inactive: [1] 2.6% | [2] 0.4% | [3] 8.4%

O=C(c1ccc(-c2ccccc2)c(F)c1)C1CCCN(C(=O)c2cncs2)C1 (centres undefined)
inactive: [1] 0.6% | [2] 0.5% | [3] 1.6%

C[n+]1ccccc1/C=N/O
inactive: [1] 2.2% and 2.6% | [2] 0.3% and 1.2% | [3] -1.8% and -6.4%

CCN(CC)CCN1C(=O)C(=O)/C(=C(/O)c2c(C)[nH]c(C(=O)OC)c2C)C1c1cccnc1 (centres undefined)
inactive: [1] -1.7% | [2] -0.9% | [3] -4.4%

COC1CCN(Cc2cn(Cc3ccccc3)nc2-c2cc3ccccc3o2)CC1
inactive: [1] 2% | [2] -0.8% | [3] -3.3%

COC(=O)c1[nH]c2ccc(C)cc2c1NC(=O)CN1CCc2cc(OC)c(OC)cc2C1
inactive: [1] -1.9% | [2] -1.7% | [3] 2.1%

COc1ccc(NC(=O)C2CCCN2C(=O)OC(C)(C)C)cc1 (centres undefined)
inactive: [1] 4.1% | [2] 0.9% | [3] -2.4%

CCOc1ccc(NC2OC(C)C(O)C(O)C2O)c([N+](=O)[O-])c1 (centres undefined)
inactive: [1] 3.1% | [2] -0.7% | [3] 11.5%

COc1ccc2c(c1)C=CC1(O2)N(CCO)c2ccccc2C1(C)C (centres undefined)
inactive: [1] 3% | [2] -0.7% | [3] -7.3%

Cc1cccc(C(=O)c2cccc(C)c2)c1
inactive: [1] -4.8% | [2] -0.8% | [3] -11.4%
